# In the library only some 15% were active in any assay of this set; here they are far more common.
# TDP1 cell noCPT: qHTS for Inhibitors of human tyrosyl-DNA phosphodiesterase 1 (TDP1): qHTS in cells in absence of CPT; DT40 Tdp1-/- hTDP1 cells, no CPT, ATP luminescence, 48 h; Potency, µM (top dose mostly 46.2 µM), actives largely listed as inhibitors; 420,000 compounds, 15% hits; AID 686978, 2013; also: nearly all actives have a fitted effect of over 55% in size
#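 Readout: luminescence from CellTiter-Glo after 30 min in the dark at RT. Cells: DT40 Tdp1-/- with stable hTDP1, 400/well. Exposure: compounds alone, ≥48 hr, 37 °C.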
# ELG1 repair inh: inhibitors of ELG1-dependent DNA repair in HEK293T cells. 330,000 compounds, 2.3% hits. Potency, µM (top dose mostly 46.1 µM), usual class: inhibitors. HEK293T ELG1-luciferase reporter, luminescence, 16 h; DNA damage induced by 5-fluorouridine. AID 504467; also: nearly all actives have a fitted effect of over 55% in size
#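 In this reporter screen, reduction of luminescence relative to DMSO vehicle indicated activity. Compounds and 5-fluorouridine were added together to 2,000 cells per well, incubated for 16 hr at 37 °C, then developed with ONE-Glo.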
# TDP1 cell CPT: growth inhibition of DT40 Tdp1-/-;hTDP1 cells with camptothecin (screen for TDP1 inhibitors); chicken DT40 Tdp1-/-;hTDP1 cells + 20 nM CPT, ATP luminescence, 48 h; Potency, µM (doses to about 46.2 µM), most hits filed as inhibitors; 420,000 compounds, 12% hits; AID 686979; also: nearly all actives have a fitted effect of over 55% in size
#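 Chicken DT40 Tdp1-/- cells stably complemented with human TDP1 were seeded at 400 cells/well in medium containing 20 nM camptothecin, exposed to pin-transferred compounds, and grown at 37 °C for at least 48 hr. Viability was read as ATP luminescence.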
# ALOX12 inh: ALOX12 (human) lipoxygenase inhibition. purified 12hLO, xylenol orange hydroperoxide absorbance. Potency, µM (top dose mostly 108 µM), most hits filed as inhibitors. 580,000 compounds, 1.1% hits. AID 1671190
# Target sequence (P18054 whole entry, looked up): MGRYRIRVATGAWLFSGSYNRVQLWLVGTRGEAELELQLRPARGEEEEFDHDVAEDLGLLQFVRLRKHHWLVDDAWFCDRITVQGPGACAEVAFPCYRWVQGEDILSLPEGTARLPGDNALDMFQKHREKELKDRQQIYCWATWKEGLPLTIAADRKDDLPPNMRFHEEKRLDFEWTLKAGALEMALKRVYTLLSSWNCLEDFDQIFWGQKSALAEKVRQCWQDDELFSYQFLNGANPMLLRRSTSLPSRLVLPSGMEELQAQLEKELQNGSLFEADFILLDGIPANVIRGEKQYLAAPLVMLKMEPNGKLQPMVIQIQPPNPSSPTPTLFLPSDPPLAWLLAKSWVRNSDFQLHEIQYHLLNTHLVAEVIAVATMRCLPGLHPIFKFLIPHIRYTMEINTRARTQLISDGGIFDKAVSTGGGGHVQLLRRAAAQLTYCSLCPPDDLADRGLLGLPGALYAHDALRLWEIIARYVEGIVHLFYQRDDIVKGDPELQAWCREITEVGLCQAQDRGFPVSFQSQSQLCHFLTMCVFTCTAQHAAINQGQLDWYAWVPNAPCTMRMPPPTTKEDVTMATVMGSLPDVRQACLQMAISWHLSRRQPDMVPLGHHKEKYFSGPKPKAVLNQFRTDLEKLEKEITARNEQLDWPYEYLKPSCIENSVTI
#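 Purified human 12hLO (150 nM final) in 25 mM Hepes, 0.01% Triton X-100, pH 7.0 was preincubated 15 min at room temperature with compound. Then 40 uM arachidonic acid was added, 30 min. Hydroperoxide was read by Fe-XO absorbance ratio 573/405 nm.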
# VP16 counter: inhibits Gal4-VP16 luciferase reporter, ROR gamma counter-screen; 310,000 compounds, 3.5% hits; AID 2546; Drosophila S2 Gal4-VP16 UAS-luciferase, luminescence, 20 h; Potency, µM (series often up to 53.6 µM), actives largely listed as inhibitors;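 also: Gal4-VP16 expression switched on by copper sulfate through the metallothionein promoter; nearly all actives have a fitted effect of over 50% in size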
# RORg inh: ROR gamma (mouse) transcription inhibition; P51450; Drosophila S2 Gal4-RORgamma UAS-luciferase reporter, 20 h; Potency, µM (titrated, usually from 53.6 µM), hits mostly inhibitors; 310,000 compounds, 5.4% hits; AID 2551; also: nearly all actives have a fitted effect of over 60% in size
#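 Using a luciferase readout, inhibitors were identified by reduced reporter activity in Drosophila cells coexpressing a copper-inducible Gal4–ROR gamma fusion and UAS-driven Photinus luciferase, incubated 20 hr after 700 uM copper sulfate.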
# A number is an active result; n = inactive; u = inconclusive; x = no result shown; [ ] = dose if it differs, or a comment. Calls follow the shape of the dose curve; as a rule, active = well fitted curve in the direction sought with a large enough effect; inconclusive = small, poorly fitted or top-dose-only effect, or another doubt; inactive = no such curve, though single readings can be large; an effect the other way counts as inactive or inconclusive.
SMILES,TDP1 cell noCPT,ELG1 repair inh,TDP1 cell CPT,ALOX12 inh,VP16 counter,RORg inh
CCOc1ccc(C2C(=O)N(C3CCCCC3)CC(=O)N2CCc2ccccc2)cc1OC (configuration not stated),u,x,u,n,x,x
COc1ccccc1NC(=O)COC(=O)COc1cccc2c1OC(C)(C)C2,n,n,n,n,x,x
Cc1nc(-c2cccc(NS(=O)(=O)c3ccccc3)c2)cs1,n,n,u,n,n,n
O=C(c1ccccc1)c1cc([N+](=O)[O-])ccc1N1CCOCC1,0.82µM,u,0.73µM,n,n,n
CCSc1nnc(NC(=O)c2ccc3ccccc3n2)s1,u,u,18.4µM,n,0.708µM,1µM
Cc1cccnc1C(NC(=O)C1CCN(Cc2ccccc2)CC1)c1ccc(F)cc1 (configuration not stated),u,x,u,n,x,x
COc1ccc2c(c1)c(CN1C[C@@H](C(N)=O)[C@H](c3nc(C)no3)C1)cn2C(C)C,x,x,x,n,x,x
Cc1cccc(Cn2c(SCc3ccc(C(=O)NCCc4ccccc4)cc3)nc3ccncc32)c1,13µM,x,u,n,x,x
O=C(N/N=C/c1ccncc1)c1cc2c(ccc3ccccc32)o1,n,n,n,n,n,n
CCOc1ccc(NC(=S)NCc2ccc3[nH]c(C)cc3c2)cc1,n,u,n,10µM,10µM,2.5µM
O=c1c2c3c(sc2[nH]c(=S)n1Cc1ccco1)CCC3,n,n,n,u,u,u
COc1ccc(C2NS(=O)(=O)N=C2N)cc1 (configuration not stated),23µM,n,u,n,n,n
Cc1cc(C)cc(Oc2c(C(F)(F)F)oc3cc(OCc4ccccc4)ccc3c2=O)c1,x,x,x,n,x,x
Cc1cc(C)nc(SCC(=O)Nc2nc(-c3ccccc3)c(-c3ccccc3)o2)n1,23µM,n,u,n,20µM,11µM
Nc1nonc1-c1nc2ccccc2n1Cc1cccc(Cl)c1,n,x,n,n,x,x
Cc1cccc(NC(=O)N2CCN(C3=Nc4ccccc4Oc4ccccc43)CC2)c1C,x,x,x,n,x,x
Nc1nc(-c2nn(Cc3ccccc3F)c3ncccc23)ncc1C1CC1,x,x,x,x,12.6µM,1.78µM
CC(C)N1CCC(CNC(=O)Nc2ccccc2F)C1 (configuration not stated),x,x,x,n,x,x
Cc1nc(-c2ccccc2)sc1C(=O)Nc1ccc(C(C)C)cc1,x,x,x,n,x,x
CC(=O)Nc1cccc(-c2ccnc3c2CC(C(=O)Nc2cccc(N(C)C)c2)O3)c1 (configuration not stated),10.3µM,x,13µM,n,x,x
CN(C)C(CNC(=O)c1cc2ccccc2oc1=O)c1cccs1 (configuration not stated),x,x,x,n,x,x
Cc1ccnc(NC(=O)c2sc3cc(Cl)ccc3c2Cl)c1,n,u,n,n,u,2µM
CCCCNc1nc(-c2ccccc2F)nc2ccccc12,x,x,x,n,x,x
COCOCCn1cc(CN2CCS(=O)(=O)N(Cc3ccc(-c4cccc(CO)c4)cc3)C(C(C)C)C2=O)nn1 (configuration not stated),20.6µM,x,u,n,x,x
COc1cc(-c2cc3nc(NCc4cccc(Cl)c4)ccn3n2)cc(OC)c1OC,5.2µM,x,6.5µM,n,x,x
SMILES,TDP1 cell noCPT,ELG1 repair inh,TDP1 cell CPT,ALOX12 inh,VP16 counter,RORg inh
CN(Cc1cncs1)C1CCCc2ccccc21 (configuration not stated),x,x,x,n,x,x
N=C1SCC(=O)N1/N=C/c1ccccc1,n,u,n,n,u,11.2µM
C=CCNc1nc(C(=O)OCC(=O)c2ccc(C3CCCCC3)cc2)cs1,x,x,x,n,x,x
COc1ccc2cc(C(=O)C3CCCN(C(=O)c4cccnc4)C3)ccc2c1 (configuration not stated),u,n,u,n,n,n
CCOc1ccc(N2CC(c3nc4ccccc4n3CCCOc3ccc(OC)cc3)CC2=O)cc1 (configuration not stated),8.2µM,x,u,n,x,x
COc1cc(NCCCCC(C)N)c2nccc(C)c2c1 (configuration not stated),3.7µM,x,5.8µM,u,x,x
Cc1ccc(OCc2cc(C(=O)NC(C)Cc3cccc(C)n3)no2)cn1 (configuration not stated),7.31µM,u,13µM,n,n,n
CCOc1ccc(N(CC(=O)Nc2ccccc2OC)S(=O)(=O)c2ccccc2)cc1,1.2µM,u,1.2µM,n,n,n
CCCCC[C@@H]1C=C(C(=O)O)[C@H](c2ccc(Br)cc2)N1S(=O)(=O)c1ccc(C)cc1,n,n,n,35µM,x,x
CCCCCC(C)NC(=O)/C=C/c1ccc(C)cc1 (configuration not stated),x,x,x,n,x,x
COc1ccc2nc(Nc3nc(C)c(Cc4ccc(Cl)cc4)c(=O)[nH]3)nc(C)c2c1,x,x,x,n,x,x
COc1cccc(/C=N/NC(=O)N/N=C/c2cccc(OC)c2O)c1O,3.7µM,u,u,n,n,n
CCc1nnc(NC(=O)c2c(OC)cccc2OC)s1,n,n,n,n,n,n
COc1ccc(C2=NOC(Cn3nc(-c4ccccc4)cc3C(=O)NCc3cccs3)C2)cc1 (configuration not stated),9.2µM,11.6µM,u,n,x,x
COc1cccc2cc(C(=O)Oc3ccccc3)c(=O)oc12,n,n,n,n,10µM,u
COc1ccc(-c2csc3ncnc(N4CCN(c5ccccc5)CC4)c23)cc1,u,u,u,n,n,n
COc1cc(OC)c(N(C)C(=O)c2cc3c(s2)-c2ccccc2OC3)cc1Cl,23µM,x,13µM,n,x,x
COc1ccc(N(CC(=O)NCCSc2ccccn2)S(=O)(=O)c2ccccc2)cc1OC,u,n,n,n,n,n
Cc1ccc(N(Cc2ccccc2)C(=O)c2cccc(S(=O)(=O)N3CC(C)OC(C)C3)c2)cc1 (configuration not stated),16µM,n,21µM,n,x,x
O=C(NCC1CC1)c1cc(C2CC2)nc2onc(C3CCCN3)c12 (configuration not stated),x,x,x,n[6.33 µM],x,x
OCCNc1ncnc2c1ncn2[C@H]1CN(Cc2ccc(Cl)cc2)C[C@@H](CO)O1,u,x,n,n,x,x
O=C(CSc1cccc[n+]1[O-])N1CCCCCC1,n,n,n,n,n,n
Cc1[nH]n2c(=O)c3c(nc2c1-c1ccccc1)CCC3,n,n,n,u,u,13µM
O=C(Cn1[nH]c(=O)c2ccccc2c1=O)N1CC=C(c2ccccc2)CC1,16µM,u,11µM,u,n,n
O=C(CSc1nnc(SCc2ccccc2)s1)NNC(=S)Nc1ccccc1,u,n,n,u,13µM,14µM
Cc1ccc(OCc2cc(C(=O)NCc3cn4ccccc4n3)no2)cc1C,n,n,n,n,n,n
COc1cccc(OC)c1C(=O)OCC(N)=O,x,x,x,n,x,x
O=C(CSc1nnnn1-c1cccc(Cl)c1)Nc1ccc2c(c1)CCC2,x,n,x,x,8.9µM,u
Cc1ccccc1CSc1nc2cccnc2n1Cc1ccc(C(=O)NCCc2cccs2)cc1,16µM,x,13µM,n,x,x

# Screening results: PubChem BioAssay, National Center for Advancing Translational Sciences (NCATS)
